This passage reports efficacy results from PubChem BioAssay (NCATS).

The conditions of the experiment: Ebola virus entry assay, green fluorescence channel.

Measured potencies and affinities stand elsewhere. A number with no mark means an inactive call. The rule behind the calls is not given here.
Note: 0% is about no effect.

As for `Cc1cc(=O)[nH]c(=S)[nH]1`, the efficacy was -11.2%.
In the case of `CCn1cc(C(=O)O)c(=O)c2cnc(N3CCCC3)nc21` it was 11.6%; in that of `NC(=O)NC1NC(=O)NC1=O` (stereo unspecified), -19.2%.
In the case of `CCCc1nn(C)c2c(=O)[nH]c(-c3cc(S(=O)(=O)N4CCN(C)CC4)ccc3OCC)nc12` it was 14.7%.
To `CCC(C)C(C)(COC(N)=O)COC(N)=O` (stereo unspecified) belongs 12.3%; to `CC(=O)Nc1c(I)c(NC(C)=O)c(I)c(C(=O)O)c1I`, -8.35%.
For the compound `NS(=O)(=O)c1ccc(C(=O)O)cc1`, the efficacy was 11%.
`COC(=O)c1cc(Cl)ccc1NS(=O)(=O)C(F)(F)F`: the efficacy was -9.07%.
For the compound `C[C@H]1[C@@H]2Cc3ccc(O)cc3[C@@]1(C)CCN2C`, the efficacy was 67.4%.
Turning to `CN(C)C(=O)Oc1ccc[n+](C)c1`, the efficacy was 18%.
To `COc1ccccc1N1CCN(CCCCNC(=O)c2ccc(-c3ccc(C(C)=O)cc3)cc2)CC1` belongs 25.2%; to `CC12CCC(CC1)C(C)(C)O2`, 14.6%; to `COc1ccc(-c2cc(=O)c3c(O)cc(O[C@@H]4O[C@H](CO[C@@H]5O[C@@H](C)[C@H](O)[C@@H](O)[C@H]5O)[C@@H](O)[C@H](O)[C@H]4O)cc3o2)cc1O`, -6.57%.
In the case of `CCn1ccc(NS(=O)(=O)c2ccc(N)cc2)nc1=O` it was -11.6%.
To `CCCCCCCCCCCCSCCOCCO` belongs -41.3%; to `CO[C@@]1(NC(=O)CSCC#N)C(=O)N2C(C(=O)O)=C(CSc3nnnn3C)CS[C@@H]21`, -13.7%.
